# Reference: PubChem BioAssay
# Calls of active or inactive are those of the source. How the calls were made is not given here.
# Biological target: Pantothenate synthetase (Mycobacterium tuberculosis (strain ATCC 25618 / H37Rv)) (UniProt P9WIL5)
# Test: Coupled enzyme confirmation of inhibitors against recombinant Mtb PanC (AID 375);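 further: 0% = full reaction with vehicle and 100% = no enzyme background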
# Settings: coupled enzyme assay; at 10 µM, active compounds read high
# Pantothenate synthetase (Mycobacterium tuberculosis (strain ATCC 25618 / H37Rv)), sequence (P9WIL5 whole entry, looked up): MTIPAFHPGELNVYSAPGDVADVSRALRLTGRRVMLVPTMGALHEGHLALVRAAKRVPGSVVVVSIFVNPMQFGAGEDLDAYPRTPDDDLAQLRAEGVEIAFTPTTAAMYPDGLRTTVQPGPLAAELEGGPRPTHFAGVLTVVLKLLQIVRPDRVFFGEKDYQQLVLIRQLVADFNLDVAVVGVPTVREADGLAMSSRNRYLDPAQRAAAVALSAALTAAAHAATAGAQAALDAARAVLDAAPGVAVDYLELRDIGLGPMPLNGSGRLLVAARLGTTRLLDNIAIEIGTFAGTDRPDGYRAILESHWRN
row,SMILES,inhibition
1,Cc1ccc2oc(-c3ccccc3C(=O)O)cc(=O)c2c1,13% (inactive)
2,CC1CCCC(N2CCN(C(=O)c3ccc(F)cc3)CC2)C1 (stereo not drawn),0% (inactive)
3,CCn1nnnc1SCC(=O)N1CCOCC1,11% (inactive)
4,CCOCCCn1c(=NC(C)=O)c(C(=O)OCC)cc2c(=O)n3ccccc3nc21,0% (inactive)
5,Cc1noc(C)c1C(=O)Nc1sc(C)c(C)c1C#N,2% (inactive)
6,COc1ccc(-c2nnnn2C)cc1S(=O)(=O)NCc1ccccc1,1% (inactive)
7,O=C(c1cn(-c2ccccc2)nc1-c1cccs1)N1CCN(c2ccccn2)CC1,2% (inactive)
8,CCOc1nc(NCCC2=CCCCC2)nc(N2CCOCC2)n1,0% (inactive)
9,CCNc1ccc(C(=O)OCC)cc1NC(=O)c1cc(S(=O)(=O)N2CCOCC2)ccc1C,2% (inactive)
10,O=c1[nH]c(N2CCCCC2)nc2c1CCCC2,0% (inactive)
11,Cc1nc(SCC(=O)Nc2cc(C)on2)c2c3c(sc2n1)CCCC3,4% (inactive)
12,CC(=O)OCC(=O)[C@H]1CC[C@H]2[C@@H]3CCC4=CC(=O)CC[C@]4(C)[C@H]3CC[C@]12C,1% (inactive)
13,O=C1CSC(c2cccc(F)c2)N1c1ccccc1F (stereo not drawn),2% (inactive)
14,CCOC(=O)CNS(=O)(=O)c1c(C)noc1C,0% (inactive)
15,COC(=O)CN1C(=O)CC(C)(C)S(=O)c2ccccc21 (stereo not drawn),0% (inactive)
16,CN(C#N)c1nc(N2CCOCC2)nc(N2CCOCC2)n1,1% (inactive)
17,O=C(CSc1nc2ccccc2[nH]1)N1CCCCC1,0% (inactive)
18,O=C1CC(c2ccc(S(=O)(=O)N3CCN(c4ccccc4)CC3)cc2)CN1 (stereo not drawn),0% (inactive)
